Test results published in PubChem BioAssay (EPA / NIEHS).
The source made the active and inactive calls. Rule for the calls: active = hit-call score of the fitted dose curve at least 0.9, where 1 is the maximum; inactive = score below 0.9.

Test: ATG_E_Box_CIS: Attagene CIS-FACTORIAL HepG2 Assay for human Enhancer Box (E-box) (AID 2282936)
Details: HepG2 E-box cis-reporter transcription, actives raise or lower the signal
Protocol: ATG_CIS is a cell-based, multiplexed-readout assay that uses HepG2, a human liver cell line, with measurements taken at 24 hours after chemical dosing in a 24-well plate.ATG_E_Box_CIS is one of 52 assay component(s) measured or calculated from the ATG_CIS assay. It is designed to make measurements of mRNA induction, a form of inducible reporter, as detected with fluorescence intensity signals by Reverse transcription polymerase chain reaction (RT-PCR) and Capillary electrophoresis technology.Data from the assay component ATG_E_Box_CIS was analyzed into 1 assay endpoint. This assay endpoint, ATG_E_Box_CIS, was analyzed with bidirectional fitting relative to DMSO as the negative control and baseline of activity. Using a type of inducible reporter, measures of mRNA for gain or loss-of-signal activity can be used to understand the reporter gene at the transcription factor-level as they relate to the gene USF1. Furthermore, this assay endpoint can be referred to as a primary readout, because this assay has produced multiple assay endpoints where this one serves a reporter gene function. To generalize the intended target to other relatable targets, this assay endpoint is annotated to the dna binding intended target family, where the subfamily is basic helix-loop-helix protein.
Human liver HepG2 cells are transiently transfected with multiple reporter transcription units (MRTUs) in 6-well plates using FuGene 6 reagent (Roche; 3 ml FuGene/1 mg DNA). The MRTU constructs are regulated by a cis-regulating element (promoter). […] A major difference between the CIS and TRANS system is that in CIS activities of endogenous TFs are measured, whereas the TRANS assay evaluates changes in activities of exogenous, chimeric NR-Gal4 proteins. […] At the end of 24 hour incubation, total RNA was isolated using TriZol reagent (Invitrogen). The isolated RNA is then reverse-transcribed using oligo(dT) primer and Mo-MLV reverse transcriptase (Invitrogen) with DNAse I (Ambion) treatment for 30 min. The one-tenth of the produced cDNA was amplified by PCR using Taq DNA polymerase (Invitrogen) and two reporter sequence-specific primers. The PCR products were fluorescently labeled by primer extension with 6-arboxyfluorescein (6-FAM) 5'-labeled reporter sequence-specific primer (2 min at 95 C, 20 s at 68 C and 10 min at 72 C) and these products were digested with 5U of HpaI (New England Biolabs) for 2h at 37 C. The fragments were purified using Qiaquick PCR columns (Qiagen), analyzed on an ABI 3130xL genetic analyzer (Applied Biosystems) with peak positions identified by using a set of X-rhodamine (ROX)-labeled MapMarker1000 molecular weight standards (BioVentures). The raw capillary electrophoresis data was processed using Attagraph software (Attagene).
In the case of NC(=O)c1cnccn1, the outcome is reported as “inactive”.
For CC(=O)c1ccc2ccccc2c1, the outcome was “inactive”.
With CC1=CCC(C(C)(C)O)CC1 (stereo not given) the outcome was “inactive”.
For CCCO[Si](OCCC)(OCCC)OCCC, the outcome was “inactive”.
With COc1ccc(N)c(C)c1 the outcome was “inactive”.
In the case of O=S(=O)(O)c1cc(S(=O)(=O)O)c2c(N=Nc3ccccc3)c(O)ccc2c1, the outcome is reported as “inactive”.
For CCCC1CCOC(C)S1 (stereo not given), the outcome was “inactive”.
With COC(=O)C(C)Oc1ccc(Oc2ncc(C(F)(F)F)cc2Cl)cc1 (stereo not given) the AC50 was 180 µM (active).
With O=Cc1ccccc1O the outcome was “inactive”.
In the case of CN(C)CCC=C1c2ccccc2CCc2ccccc21, the outcome is reported as “inactive”.
With CCCC[N+](C)(CCCC)CCCC the outcome was “inactive”.
For O=C(O)CS, the outcome was “inactive”.
With CCCCCCCCCCCCOCCOS(=O)(=O)O the outcome was “inactive”.
For CCCCCC1CCC(=O)O1 (stereo not given), the outcome was “inactive”.
With O=S(=O)(O)CCCN1CCOCC1 the outcome was “inactive”.
For O=C1CCCCCCCCCCCC(=O)OCCO1, the outcome was “inactive”.
For CC1COC(=O)O1 (stereo not given), the outcome was “inactive”.
For CCCCOC(=O)C(C)OC(=O)CCC (stereo not given), the outcome was “inactive”.
With C1=COCCC1 the outcome was “inactive”.
With CC(=O)CCc1ccc(O)cc1 the outcome was “inactive”.
With C=C(C)C(=O)OCCC(C)OC(=O)C(=C)C (stereo not given) the outcome was “inactive”.
In the case of O=c1cc[nH]cc1, the outcome is reported as “inactive”.
In the case of NC(=O)NC(N)=O, the outcome is reported as “inactive”.
For CC1(C)[C@H](C=C(Cl)Cl)[C@H]1C(=O)OCc1cccc(Oc2ccccc2)c1, the outcome was “inactive”.
For CCCCCC1C(=O)CCC1CC(=O)OC (stereo not given), the outcome was “inactive”.
In the case of CCCCC/C=C\C=C\C(=O)OCC, the outcome is reported as “inactive”.
In the case of CCC(C)(CCCC(C)C)OC(C)=O (stereo not given), the outcome is reported as “inactive”.
In the case of CC/C(=C(\c1ccccc1)c1ccc(OCCN(C)C)cc1)c1ccccc1, the outcome is reported as “inactive”.
With OCCN1CCOCC1 the outcome was “inactive”.
In the case of C[C@]12CC[C@@H]3c4ccc(O)cc4CC[C@H]3[C@@H]1CC[C@@H]2O, the outcome is reported as “inactive”.
In the case of O=C1CCC(=O)N1, the outcome is reported as “inactive”.
With CCCCCCCCOC(C)=O the outcome was “inactive”.
In the case of COc1ccc(C(C)=O)cc1, the outcome is reported as “inactive”.
In the case of CC1=CC(C)C(C=O)C(C)C1 (stereo not given) (tested in a mixture with another compound), the outcome is reported as “inactive”.
For OC[C@@H](O)[C@H](O)[C@@H](O)[C@@H](O)CO, the outcome was “inactive”.
For CC(C)N1C(=O)c2ccccc2C1=O, the outcome was “inactive”.
For CC(C)(C)c1ccc(S)cc1, the outcome was “inactive”.
For CC12CCC(C1)C(C)(C)C2O (stereo not given), the outcome was “inactive”.
For CCCCCCCCOC(=O)c1ccc(O)cc1, the outcome was “inactive”.
In the case of O=C(C=Cc1ccccc1)OCCCc1ccccc1, the outcome is reported as “inactive”.
